# Data from publication PMC11102862.
# Key:
# [1] = molecular target: Pre-mRNA-processing-splicing factor 8 (UniProt Q6P2Q9); test: cross-link between two proteins; cross-linking mass spectrometry
# [2] = molecular target: Thioredoxin-like protein 4A (UniProt P83876); test: as above
# [3] = molecular target: U5 small nuclear ribonucleoprotein 40 kDa protein (UniProt Q96DI7); test: as above
# [4] = molecular target: CD2 antigen cytoplasmic tail-binding protein 2 (UniProt O95400); test: as above
# [5] = molecular target: U5 small nuclear ribonucleoprotein TSSC4 (UniProt Q9Y5U2); test: cross-linking mass spectrometry
# Sequence of U5 small nuclear ribonucleoprotein TSSC4 (Q9Y5U2 whole entry): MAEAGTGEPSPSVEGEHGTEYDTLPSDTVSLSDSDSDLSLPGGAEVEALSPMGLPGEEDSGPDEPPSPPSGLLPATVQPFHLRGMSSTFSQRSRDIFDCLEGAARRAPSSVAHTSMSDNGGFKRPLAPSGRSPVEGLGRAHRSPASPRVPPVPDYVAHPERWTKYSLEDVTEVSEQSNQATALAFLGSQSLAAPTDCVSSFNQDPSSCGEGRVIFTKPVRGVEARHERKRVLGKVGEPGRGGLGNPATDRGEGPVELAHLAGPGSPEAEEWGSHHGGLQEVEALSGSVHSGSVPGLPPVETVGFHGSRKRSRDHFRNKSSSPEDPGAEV
# Sequence of U5 small nuclear ribonucleoprotein 40 kDa protein (Q96DI7 whole entry): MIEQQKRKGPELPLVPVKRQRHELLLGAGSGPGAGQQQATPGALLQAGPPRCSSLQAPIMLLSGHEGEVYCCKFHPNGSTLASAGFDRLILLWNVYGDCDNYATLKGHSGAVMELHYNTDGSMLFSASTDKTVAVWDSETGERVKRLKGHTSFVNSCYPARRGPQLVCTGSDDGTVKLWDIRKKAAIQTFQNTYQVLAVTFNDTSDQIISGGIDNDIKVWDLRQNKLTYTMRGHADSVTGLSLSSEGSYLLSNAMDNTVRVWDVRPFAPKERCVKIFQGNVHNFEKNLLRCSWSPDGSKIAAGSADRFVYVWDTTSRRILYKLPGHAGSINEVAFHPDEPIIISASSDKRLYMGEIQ
# Sequence of CD2 antigen cytoplasmic tail-binding protein 2 (O95400 whole entry): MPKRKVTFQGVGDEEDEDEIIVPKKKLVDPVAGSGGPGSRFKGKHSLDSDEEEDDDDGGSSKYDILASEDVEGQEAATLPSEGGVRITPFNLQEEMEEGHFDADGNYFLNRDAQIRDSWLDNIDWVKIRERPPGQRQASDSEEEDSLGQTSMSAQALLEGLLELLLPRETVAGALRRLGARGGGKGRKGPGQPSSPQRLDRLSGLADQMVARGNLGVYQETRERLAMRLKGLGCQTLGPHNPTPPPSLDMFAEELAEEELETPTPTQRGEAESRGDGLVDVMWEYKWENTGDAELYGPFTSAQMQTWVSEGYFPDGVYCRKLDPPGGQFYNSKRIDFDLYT
# Sequence of Thioredoxin-like protein 4A (P83876 whole entry): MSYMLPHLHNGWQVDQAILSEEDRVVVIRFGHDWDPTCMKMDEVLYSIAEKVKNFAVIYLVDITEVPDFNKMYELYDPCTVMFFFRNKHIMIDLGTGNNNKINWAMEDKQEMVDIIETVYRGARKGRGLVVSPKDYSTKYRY
substance,measurement,setting,value
"CD2 antigen cytoplasmic tail-binding protein 2, O95400",listed as a hit,[1],yes
same,listed as a hit,[2],yes
same,listed as a hit,[3],yes
"Pre-mRNA-processing factor 6, O94906",listed as a hit,[4],yes
same,listed as a hit,[3],yes
"U5 small nuclear ribonucleoprotein 200 kDa helicase, O75643",listed as a hit,[5],yes
